ssDAF12 agonist = activates DAF-12 receptor from parasite S. stercoralis; HEK293 ssDAF-12/GRIP1 lit1-tk-luc reporter, luminescence; % of 3 µM dafachronic acid response; activation, % at 6.8 µM; hit rate 1% among 370,000; AID 652126;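 active means activation above the mean over all tested compounds plus 3 SD, cut at about 0.9% in these data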
DAX1 inh-1 = inhibitors of DAX1 repression of SF-1 activated StAR promoter | hit rate 1.1% among 370,000 | inhibition, % at 6.8 µM | HEK293T StAR-luciferase reporter, SF-1/DAX-1 repression relief;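 active means inhibition above the mean over all tested compounds plus 3 SD, cut at about 3.6% in these data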;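 further: higher inhibition means more luminescence from relief of DAX-1 repression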
DAX1 inh-2 = inhibitors of human orphan nuclear receptor DAX1 (NR0B1) | inhibition, % at 6.75 µM | HEK293 Gal4-DAX1 luciferase reporter, luminescence | hit rate 0.99% among 340,000 | AID 504766;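 active means inhibition above the mean over all tested compounds plus 3 SD, cut at about 4.2% in these data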;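 further: inhibition shows as a rise in luminescence from relieved DAX1 repression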
hgDAF12 agonist = activates the H. glycines DAF-12 receptor ligand-binding domain. HEK293 GAL4-hgDAF12 UAS-luciferase reporter, agonist luminescence; normalized to butyrate control. activation, % at 6.8 µM. hit rate 1.8% among 370,000. AID 687014;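 active means activation above a cutoff set at the mean of all screened compounds plus 3 SD, cut at about 10% in these data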
hcDAF12 agonist = H. contortus DAF-12 activation, primary screen; hit rate 1.4% among 370,000; activation, % at 6.8 µM; AID 652067; HEK293 hcDAF-12 lit1-tk-luc reporter, luminescence; 0% DMSO, 100% Δ7-dafachronic acid;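 active means activation above the mean of all tested compounds plus 3 SD, cut at about 5.5% in these data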
LXRb hcDAF ctr = activates human LXR-beta, counter-screen for hcDAF-12 agonists; shares compounds with hcDAF12 agonist; HEK293 Gal4-LXR tk-luc reporter, luminescence, 24 h; normalized: DMSO 0%, positive control 100%; activation, % at 6.8 µM; 3,400 tested, under 10 active; AID 743027;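 active means mean percent activation of the reporter above a cutoff set as the average over tested compounds plus their standard deviation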
Target sequence (P55055 whole entry, looked up, the tested form may be a part): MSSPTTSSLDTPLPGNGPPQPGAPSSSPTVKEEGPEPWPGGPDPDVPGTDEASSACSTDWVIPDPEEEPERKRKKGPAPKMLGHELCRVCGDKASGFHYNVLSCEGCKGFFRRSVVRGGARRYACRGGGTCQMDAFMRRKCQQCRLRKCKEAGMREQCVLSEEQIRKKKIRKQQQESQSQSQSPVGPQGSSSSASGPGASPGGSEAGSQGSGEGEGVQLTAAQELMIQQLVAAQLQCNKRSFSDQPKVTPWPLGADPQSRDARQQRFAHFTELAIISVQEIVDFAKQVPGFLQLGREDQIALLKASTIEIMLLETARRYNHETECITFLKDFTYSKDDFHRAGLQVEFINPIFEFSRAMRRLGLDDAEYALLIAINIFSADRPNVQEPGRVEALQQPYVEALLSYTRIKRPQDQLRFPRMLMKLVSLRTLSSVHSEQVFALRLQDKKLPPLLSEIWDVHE
hcDAF12 conf = confirmation of H. contortus DAF-12 agonists | HEK293 hcDAF-12 lit1-tk-luc reporter, luminescence; % of Δ7-dafachronic acid response | hit rate 61% among 3,400 | activation, % at 6.8 µM | shares compounds with hcDAF12 agonist;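 active means mean activation across triplicate tests above the threshold derived from the earlier primary screen, cut at about 5.5% in these data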
Hits are given with their value; - = inactive; . = not tested or not shown. An excerpt weighted towards active compounds, which were near 4.1% of everything screened.

SMILES	ssDAF12 agonist	DAX1 inh-1	DAX1 inh-2	hgDAF12 agonist	hcDAF12 agonist	LXRb hcDAF ctr	hcDAF12 conf
COC(=O)[C@@]1(C(C)C)N=C(c2cc(OC)c(OC)c(OC)c2)[C@]2(O1)C(=O)N(Cc1cn(-c3ccccc3)nn1)c1cccc(Cl)c12	-	-	.	-	-	.	.
N/C(=N\OC(=O)c1ccc(Cl)cc1[N+](=O)[O-])c1ccccn1	-	-	-	12	8.6	-	-
Cc1ccc(/C=N/N2CCN(Cc3ccccc3)CC2)s1	-	-	-	-	-	.	.
Cc1cc(=O)[nH]c(N/N=C/c2c[nH]c3ccccc23)n1	-	-	-	-	7.2	-	-
CC(C)CCNC(=O)CCC(=O)NNc1nc2ccccc2c2nc(-c3ccccc3)nn12	-	-	-	-	6.8	-	-
N/C(=N\OC(=O)c1ccc(Cl)cc1[N+](=O)[O-])c1cccnc1	-	-	-	-	7.0	-	6.4
CCCOc1ccc2c3c(c(=O)oc2c1)CCCC3	-	-	-	-	-	.	.
Cc1cc(O)c(C(=O)/C=C/c2ccccc2)c(=O)o1	-	-	-	-	-	.	.
COc1ccc(-c2nc(NCCCN(C)C)c3ccccc3n2)cc1	-	-	6.7	-	10.0	-	9.3
Cc1ccc(C(=O)C[n+]2ccc3ccccc3c2)cc1	1.3	-	-	-	6.7	-	-
Cc1cc(C)nc(NC(=O)CSc2nc3ccccc3s2)n1	2.1	-	-	-	7.7	-	9.3
O/C(=C\c1ccc2ccccc2n1)c1ccncc1	1.2	-	-	12	8.6	-	12
Cc1cc2c([nH]c3ccccc32)c(C)n1	-	-	-	-	-	.	.
O=C1c2ccccc2CCC12N=NCC2c1ccc(Cl)cc1 (stereo not drawn)	-	-	-	-	7.4	-	-
Cc1cccc(-c2cc3c(nn2)-c2ccccc2C3=O)c1	1.7	-	-	-	6.6	-	8.6
CCn1ncc(/C=N/NC(=O)c2cc(Cl)ccc2OC)c1C	-	-	-	-	8.3	-	-
O=C(Nc1ccc(F)cc1)C(c1ccncc1)N1CCN(CC(=O)N2CCCC2)CC1 (stereo not drawn)	-	-	.	-	-	.	.
COc1ccc(S(=O)(=O)NCC(c2ccc3c(c2)OCO3)N2CCN(C)CC2)cc1OC (stereo not drawn)	-	-	-	-	-	.	.
COCCNC(=O)CN1C(=O)NC2(CCOc3ccccc32)C1=O (stereo not drawn)	-	-	-	-	7.2	-	-
O=C/C(=C\Nc1ccccn1)c1nc2cc(Cl)ccc2o1	0.9	-	-	-	6.8	-	-
N#C/C(=C\c1cn(-c2ccccc2)nc1-c1cc2ccccc2o1)c1nc2ccccc2[nH]1	-	-	-	-	6.6	-	-
O=[N+]([O-])c1ccccc1N/N=C/c1c[nH]c2ccccc12	2.5	-	-	21	11	-	17
N/C(=N\OC(=O)c1ccco1)c1ccccc1	-	-	-	-	-	.	.
c1ccc2oc(SCc3nc4ccccc4s3)nc2c1	1.9	-	4.4	-	10	-	11
Cc1cc(C)c(NC(=O)CCCC(=O)O)c(Cl)c1	-	-	-	-	-	.	.
SMILES	ssDAF12 agonist	DAX1 inh-1	DAX1 inh-2	hgDAF12 agonist	hcDAF12 agonist	LXRb hcDAF ctr	hcDAF12 conf
CN(Cc1ccccc1)S(=O)(=O)c1cccc(C(=O)OCc2ccc(Oc3ccccc3)cc2)c1	-	-	.	-	-	.	.
O=C(c1ccc2c(c1)OCO2)N1CCc2ccccc21	1.1	-	-	-	7.1	-	-
CCN(CC)CCCNc1nc2ccccc2c2[nH]c3ccc(OC)cc3c12	3.6	-	-	-	14	-	16
C=CCNC(=O)N1CCN(Cc2nc3ccccc3c(=O)[nH]2)CC1	-	-	.	-	-	.	.
CCc1cccc(NC(=O)CCc2nc(-c3cccs3)no2)c1	-	-	-	-	-	.	.
O=C(Nc1nc2ccccc2s1)c1cnccn1	-	4.0	-	13	7.5	-	6.6
CCn1nnnc1-c1ccc(OC)c(S(=O)(=O)Nc2ccccc2OC)c1	-	-	-	-	-	.	.
C=CCN=C1NC(c2cccc(Cl)c2)C(C(=O)OC)=C(C)N1Cc1ccc(C(F)(F)F)cc1 (stereo not drawn)	-	-	.	-	-	.	.
CCCC(C)(C)C(=O)N1CCC1(C)C(=O)NS(=O)(=O)c1cccc(Cl)c1 (stereo not drawn)	-	-	.	-	-	.	.
O=C1[C@@H]2Cc3c([nH]c4ccccc34)C(c3ccccc3)N2C(=O)CN1CCO (stereo partly drawn)	-	-	-	-	-	.	.
COc1ccc(C2c3c(nc[nH]c3=O)Oc3nc[nH]c(=O)c32)cc1	.	.	-	.	.	.	.
Cc1c(N=C2NN=C(c3c[nH]c4ccccc34)CS2)c(=O)n(-c2ccccc2)n1C	-	-	-	-	7.0	-	-
FC(F)(F)c1ccc2nc(CNc3nc(N4CCOCC4)nc4c3ncn4-c3ccsc3)[nH]c2c1	-	.	.	-	-	.	.
COC(=O)[C@]12C[C@H](CC(=O)N3CCN(C(=O)C4CC4)CC3)C(=O)N(CCc3ccc(OC)c(OC)c3)C1=C[C@H](COCc1ccccc1)O[C@@H]2C	-	-	.	-	-	.	.
CN(C)/C=C/C(=O)c1ccc(Cl)cc1	-	-	-	-	-	.	.
COc1ccccc1C(=O)NNC(=O)c1ccccc1Br	-	-	-	-	8.4	-	-
O=C(c1ccccc1)N1CCc2ccccc21	-	-	-	-	-	.	.
O=C(NC1CCCCN(Cc2ccc(OC(F)(F)F)cc2)C1=O)c1ccc2ccccc2c1 (stereo not drawn)	-	-	.	-	-	.	.
O=C1c2ccccc2-c2nnc(-c3ccccc3)cc21	1.8	-	-	-	7.6	-	6.0
CCN(CC)S(=O)(=O)c1ccc(-c2nnc(SCC(=O)Nc3nc(C)cs3)o2)cc1	-	-	-	-	-	.	.
CC(C)CCNC(=O)[C@H]1COC(O)([C@H](Cc2ccccc2)NC(=O)[C@@H](NC(=O)OCc2ccccc2)C(C)C)CN1C (stereo partly drawn)	-	.	.	-	-	.	.
CN(Cc1ccccc1F)C(=O)C1CCC(CNS(=O)(=O)c2cccc3cccnc23)CC1 (stereo not drawn)	-	-	.	-	-	.	.
CC(=O)c1c(C)nc(-c2ccc(Cl)cc2)nc1N=CN(C)C	1.0	-	-	-	8.6	-	8.6
COc1cccc(C2c3[nH]c4ccccc4c3C[C@H]3C(=O)N(c4ccccc4C(=O)N4CCC[C@H]4C(=O)O)C(=O)N23)c1 (stereo partly drawn)	-	-	-	-	-	.	.
COc1cccc(NC(=O)Cn2nnc(C(=O)Nc3ccccc3)c2N)c1	-	-	-	-	-	.	.
C[C@H](NC(=O)[C@H](Cc1ccccc1)NC(=O)c1cc2cc(Cl)ccc2n1C)C(=O)O	-	-	-	-	6.8	-	-
C=CCn1c(O)c(N=NC(=O)OCC)c2ccccc21	-	-	-	-	-	.	.

From PubChem BioAssay
